Compounds without any hit were thinned out: in the full panel of roughly 83,000, 20% have a hit.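 Method: cells in 96-well plates; compound added at one concentration; 48 h incubation; percent growth measured; values under 10 scored active.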 Values without a mark were called inactive. Activity calls are given as the source filed them.

The test concerns BT-549 breast. Kind of test: NCI-60 one-dose screen, 48 h (100 = growth as untreated, 0 = no growth, -100 = all killed). The note with it: 10 µM.
As for `CN1CCN(c2ccc(Nc3nc(N4CCN(S(=O)(=O)c5ccc(F)cc5)CC4)c4sccc4n3)cc2)CC1`, the growth is 65.2%.

With `CCCCCc1ccc(S(=O)(=O)Nc2cc(-c3csc(N(C)C(C)=O)n3)ccc2N2CCN(C)CC2)cc1`, the growth was 48.6%.

Regarding `CN1CCN(c2ccc(Nc3nc(NCCCNC(=O)C4CCCCC4)c4sccc4n3)cc2)CC1`, the growth was 69.1%.

For `N[C@@H](CSSC[C@H](N)C(=O)Nc1ccc(OCC2CCCC2)cc1)C(=O)Nc1ccc(OCC2CCCC2)cc1`, the growth was -63.5% (active).

`COc1ccc2nc(Cl)c(-c3cc(-c4ccccc4)nc(=O)[nH]3)cc2c1`: the growth was 38.9%.

With `O=C(Nc1ccc(OCc2ccccc2)cc1)Nc1ccc(Cl)c(C(F)(F)F)c1`, the growth is -15.9% (active).

On to `COc1ccc2[nH]c(O)c(N=NC(=O)COc3ccc(NC(=O)Nc4ccc(Cl)cc4)cc3)c2c1`, for which the growth is 76%.

Take `Cc1cc2c(c(O)c1Br)-c1ncoc1C(=O)[C@]1(C)CC[C@H](C(C)C)[C@H]21`: the growth was -24.6% (active).

Consider `CCN1CCN(c2ccc(NC(=O)Nc3ccc4c(c3F)CCN4c3ccnc(C(=O)NC)c3)cc2C(F)(F)F)CC1`, for which the growth was -39.7% (active).

Take `O=C1Nc2ccc(F)cc2/C1=C/c1cccc(OCc2ccccc2)c1`: the growth is 23%.

For `Cc1ccc(NC(=O)c2ccc(-n3c(=O)[nH]c4ccccc4c3=O)cc2)cc1`, the growth is 24.4%.

For `O=C(Nc1ccncc1)c1ccc(-n2c(=O)[nH]c3ccccc3c2=O)cc1`, the growth is 92.6%.

In the case of `Cc1ccc(-c2cc(-c3cc4ccccc4nc3Cl)[nH]c(=S)n2)cc1`, the growth is 7.67% (active).

The record behind these values is PubChem BioAssay (NCI).
